Experimental data from PubChem BioAssay AID2540 (Sanford-Burnham Center for Chemical Genomics, 2010).
The campaign covered roughly 330,000 compounds. About 4,100 (1.2%) were called active. The list comes from a sample in which actives are over-represented; it also holds similar structures and randomly drawn compounds. Unmarked numbers belong to inactive results. Cut-off read from the data, not from the text of the source: active = inhibition above about 50%; inactive = the rest.

The compounds below were run against Sentrin-specific protease 8 (Homo sapiens) (UniProt Q96LD8) (assay: blockers of human SENP8 peptidase activity – biochemical, luminescence, primary screen (AID 2540)). Conditions: purified SENP8, Z-RLRGG-aminoluciferin cleavage, at 10 µM, active compounds read high.
Sequence of Sentrin-specific protease 8 (Homo sapiens) (Q96LD8 whole entry, looked up): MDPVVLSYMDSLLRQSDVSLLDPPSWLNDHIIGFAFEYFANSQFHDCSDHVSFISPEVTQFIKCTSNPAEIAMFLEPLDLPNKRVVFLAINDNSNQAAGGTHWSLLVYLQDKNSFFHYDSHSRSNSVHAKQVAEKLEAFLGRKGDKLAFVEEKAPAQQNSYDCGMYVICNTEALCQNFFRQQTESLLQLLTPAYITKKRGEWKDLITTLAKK

SMILES	inhibition
O=c1c2cc(-c3ccccc3)sc2nc2n1N=C(c1cccs1)CS2	57.5% (active)
C#Cc1ccc([C@@H]2C=C(C(=O)O)O[C@H](OCCCCO)C2)cc1	-9.34%
Cc1ccc(Nc2nc(Cl)c(C=O)s2)cc1	67.8% (active)
CCOC(=O)c1ccc(Nc2cc(C)nc3nc(C)nn23)cc1	7.18%
COC(=O)c1ccc(NC(=O)Nc2ccc(C)cc2)cc1	-16%
COc1ccccc1CNC(=O)CSc1nc(=O)n(Cc2ccncc2)c2c1CCC2	-3.51%
O=C1C2CCCN2C(=O)N1CCCCN1CCN(c2cccc(C(F)(F)F)c2)CC1 (stereo not drawn)	11.4%
CCN1C(=O)c2cccc3c(N)ccc1c23	83.8% (active)
CCOC(=O)/C(=C\c1ccc([N+](=O)[O-])cc1)C(=O)c1cc(C(C)=O)c(Nc2ccccc2)s1	6.19%
Cc1[nH]n(-c2ccc([N+](=O)[O-])cc2)c(=O)c1C=NCCN1CCN(C(=O)c2ccccc2F)CC1	64.8% (active)
CN(C)C(=O)c1ccc(NC(=O)COC(=O)c2cc3c(s2)CCCCC3)cc1	-5.57%
O=C(NCCO)C(=O)NCC(c1ccc2c(c1)OCO2)N1CCN(c2ccc(F)cc2)CC1 (stereo not drawn)	-0.025%
CCCCSc1nnc(-c2ccc(C)cc2)o1	33.5%
Cc1cccc(C)c1Nc1nnc(SCC(=O)Nc2sccc2C#N)s1	9.07%
Clc1ccc(COn2c(-c3ccc(Cl)cc3Cl)nc3ncccc32)cc1	1.77%
CC(C)NC(=S)NN=C1CCCCCCCCCCC1	-4.77%
O=C(/C=C/NCc1ccc(F)cc1)c1ccccc1	-2.04%
O=C(Nc1nnc(C2COc3ccccc3O2)o1)c1ccc(F)cc1 (stereo not drawn)	-17.2%
COc1ccc(OC)c(NC(=O)c2cnn(-c3ccccc3Cl)c2NC(=O)c2ccco2)c1	7.71%
C/C(=N/OC(=O)c1cccc(C(F)(F)F)c1)c1cnccn1	-12.8%
O=C(CCC(=O)c1cccs1)Nc1nc2ccccc2s1	-9.74%
CC(C)(C)OC(=O)C[C@@H]1C/C=C\C[C@H](CC(=O)N[C@@H](CO)Cc2ccccc2)C(=O)N[C@H](Cc2ccccc2)COC1=O	-7.09%
CCOc1ccc(NC(=O)C/C(C)=N/NC(=O)Cc2cccs2)cc1	-7.21%
CCN1CCCC1CNC(=O)Cn1cnc2ccc(S(=O)(=O)N3CCC(C)CC3)cc2c1=O (stereo not drawn)	3.55%
Nc1ncc(-c2cc3ccccc3oc2=O)s1	84% (active)

SMILES	inhibition
Cc1cc(OC(=O)c2ccc(OC(C)C)cc2)c([N+](=O)[O-])c(=O)[nH]1	1.33%
O=c1[nH]n(-c2ccc([N+](=O)[O-])cc2)c(=O)c2ccccc12	-5.71%
CCC(Cc1ccccc1)NC(=O)C1CCCCC1 (stereo not drawn)	-7.47%
COc1cc(NC(=O)COC(=O)c2ccc([N+](=O)[O-])s2)cc(OC)c1OC	63.8% (active)
O=C(COC(=O)c1ccncc1)Nc1ccc2c(c1)OCO2	8.05%
Cc1ccc(-n2cc3ccc([N+](=O)[O-])cc3n2)cc1	68.6% (active)
COc1ccc(C(=O)OCC(=O)c2ccc(C)c(S(=O)(=O)N3CCOCC3)c2)cc1OC	-6.51%
Cc1ccc(-c2nc(CSCC(=O)NC3CCN(Cc4ccccc4)CC3)c(C)o2)cc1	-1.87%
CCCNC(=O)COc1coc(CN2CCN(Cc3ccccc3)CC2)cc1=O	-2.92%
Cc1c(Br)c([N+](=O)[O-])nn1CC(=O)N1CCN(Cc2ccccc2)CC1	-7.38%
CNC(=O)c1sc(NCc2ccccc2OC)nc1C	0.124%
CC(C)CN(Cc1c(O)ccc2c(=O)c(-c3ccccc3)coc12)CC(C)C	-6.97%
Cc1cccnc1CCNC(=O)C1CCC(=O)N(Cc2cccc(F)c2)C1 (stereo not drawn)	-1.77%
CCn1c(CC(=O)Nc2ccccc2)nnc1SCC(=O)N1CCOCC1	3.84%
Clc1ccc(-c2cc(-c3ccccn3)on2)c(Cl)c1	98% (active)
C=CCSc1nnc(Cn2c(=O)sc3ccccc32)n1C	-1.6%
COc1ccc(CCNC(=O)C2CCCN2C(=O)Nc2ccccc2)cc1OC (stereo not drawn)	-4.97%
O=C(O)c1cccc(N=NN2CCCCCC2)c1	88.8% (active)
COc1ccc(-c2ccc(OC(=O)NC3CCS(=O)(=O)C3)cc2)cc1 (stereo not drawn)	-13.5%
Cc1ccc2sc(NNC(=O)c3ccc4c(c3)OCCO4)nc2c1C	-5.8%
CC(=O)Nc1ccc(/C=C/C(=O)c2ccccc2)cc1	-16.7%
O=C(Nc1nnc(S(=O)(=O)N2CCCCCC2)s1)c1cccc(Br)c1	71.5% (active)
CCOC(=O)c1sc(NC(=O)c2ccncc2)nc1C	88.2% (active)
CCC(C)c1ccc(NC(=S)N2CCCC2)cc1 (stereo not drawn)	-3.49%
O=[N+]([O-])c1ccc(C=Nc2ccc(Cl)cc2Cl)s1	59.6% (active)

SMILES	inhibition
CCOc1ccccc1OCCCNCc1ccccc1	-6.65%
COc1ccc(OCC(=O)NCCS(=O)(=O)N2CCN(c3ccc(F)cc3)CC2)cc1	1.89%
CC(C)n1cnc2c(NCc3ccccc3)cc(N[C@@H](CO)Cc3ccccc3)cc21	72.8% (active)
COc1ccc(C(=O)Nc2ccc3c(c2)OCO3)cc1OC	77.5% (active)
O=C(COC(=O)c1ccc2c(c1)OCCO2)NCc1ccccc1Cl	-14.4%
Clc1ccc(-c2cc(C3CCNCC3)[nH]n2)c(Cl)c1	0.621%
N#CCc1c(C#N)c(N)nc(N2CCCC2)c1C#N	0.98%
O=C(CCc1ccccc1)Nc1ccc(NC(=O)C2CC2)nc1	-0.592%
O=c1oc2ccccc2cc1-c1cn(-c2ccccc2)c(=S)[nH]1	-12.9%
Cc1ccc(N/C=C/C(=O)c2ccccc2)cc1C	88.8% (active)
C/C(=N\NC(=O)CC(C)C)c1c(C(F)(F)F)[nH]n(-c2nc3ccccc3s2)c1=O	96.3% (active)
Cc1ccc(-n2c(-c3ccc(Cl)cc3)n[nH]c2=S)cc1	-0.548%
c1ccc(-c2cc(-c3ccccc3)[nH]n2)cc1	58.4% (active)
CN(C)c1nnnn1-c1ccc(Cl)cc1	2.64%
N#CC1=C(N)C(C#N)(C#N)[C@H](c2ccsc2)[C@H]2COCC=C12	-3.51%
CCCc1cc(=O)[nH]c(SCc2ccc(C#N)cc2)n1	0.541%
Clc1ccc(-n2nnnc2-c2cnc(-c3ccccn3)nc2-c2cccs2)cc1	-4.12%
NC(=O)[C@H]1CC2(CC(c3cccc(NC(=O)[C@H]4CCC(=O)N4)c3)=NO2)CN1C(=O)c1ccccc1C(=O)c1ccccc1 (stereo partly drawn)	2.84%
CN(C)CCCN(C(=O)c1ccc(S(=O)(=O)N2CCCCCC2)cc1)c1nc2cc3c(cc2s1)OCCO3	6.61%
NC(=O)CC[C@@H]1NC(=O)[C@@H]2CCCN2C(=O)c2cc([N+](=O)[O-])cc(F)c2NCCC[C@@H](C(N)=O)NC1=O	-2.54%
Cn1cccc1Cc1nnc(SCC(=O)NCc2ccc3c(c2)OCO3)n1CCc1ccccc1	2.69%
CCOc1ccc(N/C=C/C(=O)c2cc(OC)c(OC)c(OC)c2)cc1	-9.53%
CN(Cc1c(F)cccc1Cl)C(=O)CNC(=O)c1ccc2c(c1)OCO2	-2.64%
Cc1ccccc1Nc1nc(N)nc(COC(=O)CCC(=O)c2ccc(F)cc2)n1	-5.5%
CC(C)CCN1C(=O)c2ccc(C(=O)Nc3cccc(S(N)(=O)=O)c3)cc2C1=O	-8.58%

SMILES	inhibition
O=c1c(-c2ccccc2)cnc2n1CCS2	6.64%
O=C(Nc1ccccc1C(F)(F)F)N1CCCC1c1cccnc1 (stereo not drawn)	1.35%
CN1CCN(c2ncc3c(n2)CC(c2ccccc2F)CC3=O)CC1 (stereo not drawn)	-5.2%
CCOCC(=O)Nc1ncc(S(=O)(=O)c2ccc([N+](=O)[O-])cc2)s1	1.6%
O=S(=O)(NCC1CCCO1)c1cnc(Cl)c(Cl)c1 (stereo not drawn)	3.51%
Cc1cc(=O)[nH]c(N/N=C/c2ccc3c(c2)OCCO3)n1	-1.24%
c1ccc(Nc2nc(-c3ccncc3)cs2)nc1	80.4% (active)
CC(=O)c1ccc(NC(=O)c2ccc3c(Cl)c4c(nc3c2)CCCC4)cc1	-0.476%
N=c1oc2ccccc2cc1C(=O)NCc1ccccc1	-17.9%
O=C(C1CCN(C2CCN(Cc3ccc4cc(F)ccc4n3)CC2)CC1)N1CCCC1	-5.41%
COc1ccc(C2C3=C(OC(C)=O)c4ccccc4C3=Nc3c2c(=O)n(C)c(=O)n3C)cc1 (stereo not drawn)	7.93%
FC(F)(F)c1ccnc(Oc2ccc(C3=NCCS3)cc2)c1	67.8% (active)
O=C(COC(=O)c1ccncc1)c1ccccc1	-23.2%
COc1ccccc1NC(=O)CCC(=O)OC(C)C(=O)c1ccccc1 (stereo not drawn)	-4.92%
O=C(Nc1ccccc1)Nc1ccccc1C(=O)NCc1ccco1	65.9% (active)
O=C(O)Cc1ccc(NC(=O)Nc2cccc3ccccc23)cc1	-11%
Brc1ccccc1CN1CCC(Cc2ccccc2)CC1	3.24%
CCN(CC)CCOc1ccc2c(c1)C(=NNC(=O)c1ccccn1)c1cc(OCCN(CC)CC)ccc1-2	-1.52%
CC(C)(C)SCCNC(=O)c1cccc([N+](=O)[O-])c1	-0.846%
COc1ccc(C(=O)Nc2cccc(S(C)(=O)=O)c2)cc1	-4.36%
COc1ccc(C(=O)OCC(=O)c2ccc(Cl)s2)c(OC)c1OC	-5.24%
O=C(Nc1ncc([N+](=O)[O-])s1)C1COc2ccccc2O1 (stereo not drawn)	95.6% (active)
C[C@H](NC(=O)C1CCN(S(=O)(=O)c2ccccc2)CC1)C(=O)NCc1ccccc1	-3.77%
